Laboratory results as given in PubChem BioAssay (EPA / NIEHS).
Where “and” joins values, the source holds several entries; their conditions need not be identical. Equal entries are not always repeated. Where a structure was tested more than once in an assay, its records may differ in their call. Calls of active or inactive are those of the source. The calls were made as follows: active = hit-call score of the fitted dose curve at least 0.9, where 1 is the maximum; inactive = score below 0.9.

read-out: Cytochrome P450 2C19 (Homo sapiens) (UniProt P33261); assay: LTEA_HepaRG_CYP2C19: Life Technologies and Expression Analysis (LTEA) Assay for CYP2C19 using HepaRG (AID 2283482); settings: mRNA level, 48 h; actives raise or lower the signal
Procedure, shortened: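 Transcript levels of CYP2C19 were quantified by qRT-PCR after HepaRG cells were treated for 48 hours with test chemicals up to 100 uM (eight half-log concentrations, 0.5% DMSO vehicle). Gain or loss of signal was fitted relative to DMSO.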

Cytochrome P450 2C19 (Homo sapiens), sequence (P33261 whole entry, looked up): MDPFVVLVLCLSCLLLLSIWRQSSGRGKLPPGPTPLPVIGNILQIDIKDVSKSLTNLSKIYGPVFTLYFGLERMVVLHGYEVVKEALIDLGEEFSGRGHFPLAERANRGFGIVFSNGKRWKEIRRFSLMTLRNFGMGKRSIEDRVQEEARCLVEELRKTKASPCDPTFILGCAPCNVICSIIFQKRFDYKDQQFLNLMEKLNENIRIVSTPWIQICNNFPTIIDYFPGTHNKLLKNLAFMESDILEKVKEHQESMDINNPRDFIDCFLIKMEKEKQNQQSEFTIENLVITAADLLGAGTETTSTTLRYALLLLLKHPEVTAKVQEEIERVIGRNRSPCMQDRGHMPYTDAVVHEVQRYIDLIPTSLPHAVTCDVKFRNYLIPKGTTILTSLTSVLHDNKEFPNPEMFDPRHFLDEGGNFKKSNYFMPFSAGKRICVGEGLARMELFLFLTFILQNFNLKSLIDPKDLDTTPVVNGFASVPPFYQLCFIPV

Compound | AC50 | outcome
O=C(Nc1ccccc1)Nc1ccnc(Cl)c1 | 79 µM (active) | –
O=C(O)c1nc(Cl)ccc1Cl | – | inactive
O=C(O)COc1nc(Cl)c(Cl)cc1Cl | 51 µM (active) | –
CC(Oc1ccc(Cl)cc1Cl)C(=O)O (configuration not stated) | – | inactive
CCCCNC(=O)OCC#CI | 50 µM (active) | –
COc1ccc(C(c2ccc(OC)cc2)C(Cl)(Cl)Cl)cc1 | 12.7 µM (active) | –
CCNc1nc(Cl)nc(NCC)n1 | – | inactive
C=CC1(C)OC(=O)N(c2cc(Cl)cc(Cl)c2)C1=O (configuration not stated) | 18.4 µM (active) | –
CCOC(=O)CC(SP(=S)(OC)OC)C(=O)OCC (configuration not stated) | – | inactive
Fc1ccc(Oc2ccnc3cc(Cl)cc(Cl)c23)cc1 | – | inactive
OC(c1ccc(Cl)cc1)(c1cncnc1)c1ccccc1Cl (configuration not stated) | 89.6 µM (active) | –
N#CC(CCc1ccc(Cl)cc1)(Cn1cncn1)c1ccccc1 (configuration not stated) | 76.1 µM (active) | –
N#Cc1nn(-c2c(Cl)cc(C(F)(F)F)cc2Cl)c(N)c1S(=O)C(F)(F)F (configuration not stated) | 29.9 µM (active) | –
CC1COC(Cn2cncn2)(c2ccc(Oc3ccc(Cl)cc3)cc2Cl)O1 (configuration not stated) | 27.1 µM (active) | –
COP(=S)(OC)Oc1nc(Cl)c(Cl)cc1Cl | – | inactive
CCCN(CCC)c1c([N+](=O)[O-])cc(S(N)(=O)=O)cc1[N+](=O)[O-] | 8.44 µM (active) and 84.8 µM (active) and 8.78 µM (active) | –
COC(=O)C=C(C)OP(=O)(OC)OC | – | inactive
CS/C(C)=N/OC(=O)N(C)SN(C)C(=O)O/N=C(\C)SC | – | inactive
CCOP(=S)(OCC)SCn1c(=O)oc2cc(Cl)ccc21 | – | inactive
COC(=O)C(C)Oc1ccc(Oc2ccc(Cl)cc2Cl)cc1 (configuration not stated) | 29.4 µM (active) | –
CNC(=S)S | – | inactive
C=CCC1=C(C)C(OC(=O)C2C(C=C(C)C)C2(C)C)CC1=O (configuration not stated) | 91.5 µM (active) | inactive
CCc1nn(C)c(C(=O)NCc2ccc(C(C)(C)C)cc2)c1Cl | 20.7 µM (active) | –
C=CCC1=C(C)[C@@H](OC(=O)[C@@H]2[C@@H](C=C(C)C)C2(C)C)CC1=O | – | inactive
COc1nc(NC(C)C)nc(NC(C)C)n1 | 9.99 µM (active) | –

read-out: CYP2C8 (gene 1558); assay: LTEA_HepaRG_CYP2C8: Life Technologies and Expression Analysis (LTEA) Assay for CYP2C8 using HepaRG (AID 2283483); settings: mRNA level, 48 h; actives raise or lower the signal
Procedure, shortened: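 HepaRG (human liver line), 48 h chemical exposure, 8-pt half-log series from 100 uM, 0.5% DMSO vehicle. Readout: CYP2C8 transcript by qRT-PCR, housekeeping-normalized. Bidirectional fit vs DMSO baseline.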

Compound | outcome | AC50
O=C(Nc1ccccc1)Nc1ccnc(Cl)c1 | inactive | –
O=C(O)c1nc(Cl)ccc1Cl | inactive | –
O=C(O)COc1nc(Cl)c(Cl)cc1Cl | inactive | –
CC(Oc1ccc(Cl)cc1Cl)C(=O)O (configuration not stated) | inactive | –
CCCCNC(=O)OCC#CI | – | 50 µM (active)
COc1ccc(C(c2ccc(OC)cc2)C(Cl)(Cl)Cl)cc1 | inactive | –
CCNc1nc(Cl)nc(NCC)n1 | inactive | –
C=CC1(C)OC(=O)N(c2cc(Cl)cc(Cl)c2)C1=O (configuration not stated) | – | 16.7 µM (active)
CCOC(=O)CC(SP(=S)(OC)OC)C(=O)OCC (configuration not stated) | inactive | –
Fc1ccc(Oc2ccnc3cc(Cl)cc(Cl)c23)cc1 | – | 86.6 µM (active)
OC(c1ccc(Cl)cc1)(c1cncnc1)c1ccccc1Cl (configuration not stated) | – | 83.6 µM (active)
N#CC(CCc1ccc(Cl)cc1)(Cn1cncn1)c1ccccc1 (configuration not stated) | – | 73.7 µM (active)
N#Cc1nn(-c2c(Cl)cc(C(F)(F)F)cc2Cl)c(N)c1S(=O)C(F)(F)F (configuration not stated) | – | 33 µM (active)
CC1COC(Cn2cncn2)(c2ccc(Oc3ccc(Cl)cc3)cc2Cl)O1 (configuration not stated) | – | 9.46 µM (active)
COP(=S)(OC)Oc1nc(Cl)c(Cl)cc1Cl | inactive | –
CCCN(CCC)c1c([N+](=O)[O-])cc(S(N)(=O)=O)cc1[N+](=O)[O-] | inactive | –
COC(=O)C=C(C)OP(=O)(OC)OC | inactive | –
CS/C(C)=N/OC(=O)N(C)SN(C)C(=O)O/N=C(\C)SC | inactive | –
CCOP(=S)(OCC)SCn1c(=O)oc2cc(Cl)ccc21 | inactive | –
COC(=O)C(C)Oc1ccc(Oc2ccc(Cl)cc2Cl)cc1 (configuration not stated) | inactive | –
CNC(=S)S | inactive | –
C=CCC1=C(C)C(OC(=O)C2C(C=C(C)C)C2(C)C)CC1=O (configuration not stated) | inactive | 85.6 µM (active)
CCc1nn(C)c(C(=O)NCc2ccc(C(C)(C)C)cc2)c1Cl | – | 0.414 µM (active)
C=CCC1=C(C)[C@@H](OC(=O)[C@@H]2[C@@H](C=C(C)C)C2(C)C)CC1=O | inactive | –
COc1nc(NC(C)C)nc(NC(C)C)n1 | inactive | –
